# Assay results published in the OligoGym collection.
# Molecular target: CYP2E1
# Assay: pooled miR-30 sensor sort-seq; sequence = guide strand
# Conditions: shRNA
# Also: reference of the scale not given here.
row,Sequence,sensor-assay potency score (higher = more potent)
1,ATATTCTTCAATTCCAACTGGA,0.347
2,TCACTGTACTTGAACTTTCCAT,-0.768
3,ATAGTCACTGTACTTGAACTTT,-0.806
4,TTTTTTATGACTTTTCTGTGGC,0.343
5,TACAGCGTGAACACCGGCCCGA,-0.641
6,TATTCTTCAATTCCAACTGGAA,-0.685
7,TTATTAAAAATGATTCCCCTGT,0.074
8,TAAACTTTTCTGGATCAGGAAA,-1.37
9,TAGTCACTGTACTTGAACTTTC,-0.787
10,TTGAAATAGTCACTGTACTTGA,-0.183
11,TTAAACAAATACATCAGCCTTA,0.593
12,ATGTAGGGCATCTCTTGCCTAT,-1.01
13,TGTCCTTCCAGGTAGGTCCATT,-0.826
14,TTCATGGAGCTTCTCTTCGATC,-1.27
15,TGTCATACAAAACAGAGTCCAG,-0.481
16,TAAACAAATACATCAGCCTTAG,-0.917
17,ATCATTGTAGTCAAAATGCTTG,-1.07
18,TTATTGTAAAGCTGGAGCCAGG,-1.09
